# Measured values from PubChem BioAssay (Tox21).
# Several values for one entry are separate records, joined by “and”; a condition that tells them apart may be missing. Identical values can stand only once. Records with an inconclusive call do not appear. Where a call stands in place of a potency, no number is given. A structure can be active in one record and inactive in another. Activity calls are given as the source filed them. Unless noted, calls follow the shape of the dose curve; as a rule, active = well fitted curve in the direction sought with a large enough effect in the repeat runs; inconclusive = weak or mixed curves; inactive = no such curve, though single readings can be large; an effect the other way counts as inactive or inconclusive.
# Columns and labels:
# [1] = qHTS assay to identify small molecule agonists of the peroxisome proliferator-activated receptor delta (PPARd) signaling pathway - cell viability counter screen (AID 743211); also: nearly all actives have a fitted effect of over 55% in size; also: potency is read from the fitted curve at half-maximal effect
# Outline: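 Read-out: CellTiter-Glo luminescence, 30 min RT, measured in the same wells as the beta-lactamase reporter. Cells: GeneBLAzer PPAR delta UAS-bla HEK293H, 3000 cells/well, compound exposure 17 h at 37C.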
# [2] = qHTS assay to identify small molecule agonists of the farnesoid-X-receptor (FXR) signaling pathway - cell viability counter screen (AID 743218); also: nearly all actives have a fitted effect of over 45% in size; also: potency is read from the fitted curve at half-maximal effect
# Outline: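 In GeneBLAzer FXR-UAS-bla HEK 293T cells, compounds act for 16 h at 37 C. Cell viability is then scored in the reporter wells by CellTiter-Glo, 30 min at RT, luminescence.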
# [3] = qHTS assay to identify small molecule antagonists of the farnesoid-X-receptor (FXR) signaling pathway - cell viability counter screen (AID 743221; active = well fitted cell-killing curve with a large enough effect in the repeat runs, not every such curve was filed as active; also: nearly all actives have a fitted effect of over 50% in size; also: potency is read from the fitted curve at half-maximal effect)
# Outline: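 HEK 293T FXR-bla cells, 5 h pre-incubation; compound + CDCA 50 uM final, 16 h, 37 C; beta-lactamase FRET read first, then CellTiter-Glo luminescence, 30 min RT.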
# [4] = qHTS assay to identify small molecule agonists of the vitamin D receptor (VDR) signaling pathway - cell viability counter screen (AID 743224); also: nearly all actives have a fitted effect of over 50% in size; also: potency is read from the fitted curve at half-maximal effect
# Outline: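 VDR-bla cell line, quantitative HTS format; 16 h compound incubation (37C, 5% CO2); ATP-based CellTiter-Glo luminescence measured in the reporter assay wells.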
# [5] = qHTS assay to identify small molecule antagonists of the vitamin D receptor (VDR) signaling pathway - cell viability counter screen (AID 743225); also: nearly all actives have a fitted effect of over 50% in size; also: potency is read from the fitted curve at half-maximal effect
# Outline: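 Viability counter screen run in the same wells as the beta-lactamase reporter assay: HEK 293T VDR-UAS-bla cells, 16 h compound exposure at 37C with 3 nM (final) 1-alpha,25-dihydroxyvitamin D3. CellTiter-Glo luminescence, 30 min, room temperature.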
# [6] = qHTS assay to identify small molecule agonists of the NFkB signaling pathway - cell viability counter screen (AID 1159515; calls by dose curve; also: nearly all actives have a fitted effect of over 55% in size; also: potency is read from the fitted curve at half-maximal effect)
# Outline: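 Viability in NFkB-bla ME-180 cells was measured by CellTiter-Glo luminescence, 30 min room temperature, in wells already treated 5 hr with compounds and read for reporter FRET.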
# [7] = qHTS assay to identify small molecule antagonists of the retinoid-related orphan receptor gamma (ROR-gamma) signaling pathway - cell viability counter screen (AID 1159520); also: nearly all actives have a fitted effect of over 50% in size; also: potency is read from the fitted curve at half-maximal effect
# Outline: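 Tet-on ROR gamma CHO cells were given compounds for 2 hr, then doxycycline hyclate at 1 uM final, and incubated 16 hr at 37 C. Viability was measured as ATP content by CellTiter-Glo luminescence.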
# [8] = molecular target: Bile acid receptor (Homo sapiens) (UniProt Q96RI1); experiment: qHTS assay to identify small molecule agonists of the farnesoid-X-receptor (FXR) signaling pathway (AID 743220; active = well fitted activation curve with a large enough effect in the signal ratio in the repeat runs, not every such curve was filed as active; the % refers to the signal ratio)
# Outline: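 Beta-lactamase reporter under UAS control in GeneBLAzer FXR HEK 293T cells (5000/well) measured with LiveBLAzer FRET substrate after 2 h at room temperature. Compound exposure lasted 16 h at 37C.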
# [9] = molecular target: Nuclear receptor ROR-gamma (Homo sapiens) (UniProt P51449); experiment: qHTS assay to identify small molecule antagonists of the retinoid-related orphan receptor gamma (ROR-gamma) signaling pathway (AID 1159521; also: nearly all actives have a fitted effect of over 50% in size; also: potency is read from the fitted curve at half-maximal effect)
# Outline: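 Luminescence readout (ONE-Glo, 30 min RT) after 16 h doxycycline induction; loss of signal scored as antagonism. CHO cells with TET-inducible RORγ and RORE-LUC reporter; compounds added 2 h before 1 uM final doxycycline.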
# [10] = qHTS assay to identify small molecule agonists of the AP-1 signaling pathway - cell viability counter screen (AID 1159525; calls by dose curve; also: nearly all actives have a fitted effect of over 55% in size; also: potency is read from the fitted curve at half-maximal effect)
# Outline: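 AP-1-bla ME-180 cells in Opti-MEM with 0.5% dialyzed FBS, compound exposure 5 h at 37 C in 15-point titration. Viability read in the same wells as ATP content by CellTiter-Glo luminescence, normalised to tetra-n-octylammonium bromide and DMSO controls.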
# [11] = qHTS assay to identify small molecule antagonists of the peroxisome proliferator-activated receptor delta (PPARd) signaling pathway - cell viability counter screen (AID 743213); also: nearly all actives have a fitted effect of over 50% in size; also: potency is read from the fitted curve at half-maximal effect
# Outline: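 Cytotoxicity counter screen: CellTiter-Glo luminescence read 30 min after addition, in the same wells as the reporter assay. There, PPARd UAS-bla HEK293H cells (3000/well) were treated 17 h at 37 C with compound and 300 nM L165041.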
# [12] = molecular target: Vitamin D3 receptor (Homo sapiens) (UniProt P11473); experiment: qHTS assay to identify small molecule agonists of the vitamin D receptor (VDR) signaling pathway (AID 743222; calls by dose curve)
# Outline: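 Agonist activity measured in VDR-bla reporter cells. Exposure 16 h, 37C, 5% CO2; detection by B/G FRET substrate, 2 h RT.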
# [13] = molecular target: Peroxisome proliferator-activated receptor delta (Homo sapiens) (UniProt Q03181); experiment: qHTS assay to identify small molecule agonists of the peroxisome proliferator-activated receptor delta (PPARd) signaling pathway (AID 743212; calls by dose curve; also: potency is read from the fitted curve at half-maximal effect)
# Outline: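 Quantitative high-throughput agonist screen in a HEK293H beta-lactamase reporter line under UAS control. Compounds in DMSO, at 37 C. Fluorescence read after 2 h with FRET substrate at room temperature.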
# [14] = molecular target: Vitamin D3 receptor (Homo sapiens) (UniProt P11473); experiment: qHTS assay to identify small molecule antagonists of the vitamin D receptor (VDR) signaling pathway (AID 743223; active = well fitted inhibition curve with a large enough effect in the signal ratio in the repeat runs, not every such curve was filed as active; the % refers to the signal ratio)
# Outline: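 Beta-lactamase reporter read-out: FRET substrate fluorescence after 2 h at room temperature, following 16 h exposure of VDR-bla cells to test compound plus 3 nM (final) 1alpha,25-dihydroxyvitamin D3 agonist at 37C.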
# [15] = molecular target: Retinoic acid receptor RXR-alpha (Homo sapiens) (UniProt P19793); experiment: qHTS assay to identify small molecule agonists of the RXR signaling pathway (AID 1159527; calls by dose curve; also: nearly all actives have a fitted effect of over 35% in size)
# Outline: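 Agonist mode; 9-cis retinoic acid positive control. HEK 293T UAS-bla reporter cells, 2% charcoal-stripped FBS, 16 hr compound exposure at 37 C/5% CO2. LiveBLAzer B/G FRET substrate 2 hr RT; ex 405, em 460/530 nm.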
# [16] = molecular target: Peroxisome proliferator-activated receptor delta (Homo sapiens) (UniProt Q03181); experiment: qHTS assay to identify small molecule antagonists of the peroxisome proliferator-activated receptor delta (PPARd) signaling pathway (AID 743215; active = well fitted inhibition curve with a large enough effect in the signal ratio in the repeat runs, not every such curve was filed as active; the % refers to the signal ratio;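 also: cells stimulated with agonist L165041 at 300 nM final during compound exposure; series mostly up to about 62 µM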)
# Outline: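 Antagonist-mode beta-lactamase reporter screen: HEK293H cells with UAS-bla under PPARd control, stimulated by 300 nM L165041 (final) alongside test compound for 17 h at 37 C, then FRET fluorescence after 2 h substrate incubation.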
# [17] = molecular target: Bile acid receptor (Homo sapiens) (UniProt Q96RI1); experiment: qHTS assay to identify small molecule antagonists of the farnesoid-X-receptor (FXR) signaling pathway (AID 743217; active = well fitted inhibition curve with a large enough effect in the signal ratio in the repeat runs, not every such curve was filed as active; the % refers to the signal ratio)
# Outline: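 Beta-lactamase reporter under UAS control in HEK 293T cells; compound exposure 16 h at 37 °C in the presence of chenodeoxycholic acid (50 uM final); signal from B/G FRET substrate after 2 h at room temperature.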
# [18] = qHTS assay to identify small molecule agonists of the endoplasmic reticulum stress response signaling pathway (AID 1159516; active = well fitted activation curve with a large enough effect in the signal ratio in the repeat runs, not every such curve was filed as active; the % refers to the signal ratio)
# Outline: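 ER stress element reporter (bla) in HeLa. 1,500 cells/well, overnight attachment; 5 hr compound; 2 hr RT substrate; dual-emission fluorescence.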
# [19] = qHTS assay to identify small molecule agonists of the endoplasmic reticulum stress response signaling pathway - cell viability counter screen (AID 1159517; calls by dose curve)
# Outline: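 Counter-screen wells were identical to the reporter wells. Cells were plated at 1,500 per well and dosed for 5 hr, then read for luminescence 30 min after CellTiter-Glo addition.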
# [20] = qHTS assay to identify small molecule agonists of the AP-1 signaling pathway (AID 1159526; calls by dose curve)
# Chain of Vitamin D3 receptor (Homo sapiens) (P11473 whole entry, looked up): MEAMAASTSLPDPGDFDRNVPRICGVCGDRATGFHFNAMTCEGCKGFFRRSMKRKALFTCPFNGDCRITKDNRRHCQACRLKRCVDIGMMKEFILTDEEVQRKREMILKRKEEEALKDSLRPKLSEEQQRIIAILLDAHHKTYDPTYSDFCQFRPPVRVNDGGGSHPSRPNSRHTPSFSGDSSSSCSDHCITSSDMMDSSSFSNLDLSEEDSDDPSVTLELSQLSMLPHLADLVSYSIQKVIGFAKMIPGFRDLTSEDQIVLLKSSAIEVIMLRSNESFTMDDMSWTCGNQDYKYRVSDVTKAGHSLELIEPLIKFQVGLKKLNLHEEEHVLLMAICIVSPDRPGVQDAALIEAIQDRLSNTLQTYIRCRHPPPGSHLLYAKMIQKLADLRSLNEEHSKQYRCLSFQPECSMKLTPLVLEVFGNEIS
# Chain of Bile acid receptor (Homo sapiens) (Q96RI1 whole entry, looked up): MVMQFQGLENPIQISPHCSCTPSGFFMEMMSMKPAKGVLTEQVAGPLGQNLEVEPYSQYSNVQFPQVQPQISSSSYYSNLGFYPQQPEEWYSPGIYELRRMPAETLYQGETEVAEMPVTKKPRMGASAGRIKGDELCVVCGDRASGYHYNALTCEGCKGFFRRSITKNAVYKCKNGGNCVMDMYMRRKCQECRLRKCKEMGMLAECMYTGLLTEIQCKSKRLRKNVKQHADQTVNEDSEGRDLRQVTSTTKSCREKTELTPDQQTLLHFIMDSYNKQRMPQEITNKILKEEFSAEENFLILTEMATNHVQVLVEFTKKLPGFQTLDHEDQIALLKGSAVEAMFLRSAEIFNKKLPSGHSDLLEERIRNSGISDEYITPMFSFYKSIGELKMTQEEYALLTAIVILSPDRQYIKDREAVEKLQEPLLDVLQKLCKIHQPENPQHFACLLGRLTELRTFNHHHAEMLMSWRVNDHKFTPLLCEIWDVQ
# Chain of Retinoic acid receptor RXR-alpha (Homo sapiens) (P19793 whole entry, looked up): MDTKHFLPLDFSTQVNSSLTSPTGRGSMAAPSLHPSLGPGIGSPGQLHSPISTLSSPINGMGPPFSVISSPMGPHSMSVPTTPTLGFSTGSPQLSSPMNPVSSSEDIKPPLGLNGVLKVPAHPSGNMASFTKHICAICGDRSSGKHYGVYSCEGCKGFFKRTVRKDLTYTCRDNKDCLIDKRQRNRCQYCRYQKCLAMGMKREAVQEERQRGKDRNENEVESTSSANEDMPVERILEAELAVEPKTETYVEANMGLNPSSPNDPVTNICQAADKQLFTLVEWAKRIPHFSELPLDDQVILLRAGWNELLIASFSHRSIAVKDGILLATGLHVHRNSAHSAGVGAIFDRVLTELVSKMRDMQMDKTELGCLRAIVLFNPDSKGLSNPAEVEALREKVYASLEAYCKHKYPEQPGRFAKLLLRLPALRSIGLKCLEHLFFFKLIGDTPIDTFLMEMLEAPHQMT
# Chain of Peroxisome proliferator-activated receptor delta (Homo sapiens) (Q03181 whole entry, looked up): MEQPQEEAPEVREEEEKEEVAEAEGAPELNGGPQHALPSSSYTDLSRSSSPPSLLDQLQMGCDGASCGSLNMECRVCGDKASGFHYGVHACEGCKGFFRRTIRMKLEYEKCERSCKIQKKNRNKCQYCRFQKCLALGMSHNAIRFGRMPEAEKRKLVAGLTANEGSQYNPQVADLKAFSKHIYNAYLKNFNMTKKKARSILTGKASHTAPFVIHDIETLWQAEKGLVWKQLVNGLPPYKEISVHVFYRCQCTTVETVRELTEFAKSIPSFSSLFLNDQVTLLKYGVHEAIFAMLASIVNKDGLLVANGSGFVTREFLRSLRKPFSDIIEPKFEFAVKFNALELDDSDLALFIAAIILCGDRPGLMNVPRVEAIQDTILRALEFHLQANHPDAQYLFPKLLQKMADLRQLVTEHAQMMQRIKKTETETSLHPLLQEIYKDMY
compound,measurement,setting,value
CCCC(=O)OC[C@@H](OC(=O)CCC)[C@@H](OC(=O)CCC)[C@H](Cn1c2nc(=O)[nH]c(=O)c-2nc2cc(C)c(C)cc21)OC(=O)CCC,Potency,[1],inactive
same,Potency,[2],inactive
same,Potency,[3],inactive
same,Potency,[4],inactive
same,Potency,[5],inactive
same,Potency,[6],inactive
same,Potency,[7],inactive
CCCCCCCCS(=O)C(C)Cc1ccc2c(c1)OCO2 (stereo unspecified),Potency,[1],50 µM (active)
same,Potency,[8],inactive
same,Potency,[4],50 µM (active)
same,Potency,[5],44.5 µM (active)
same,Potency,[6],inactive
same,Potency,[7],inactive
same,Potency,[9],inactive
same,Potency,[10],inactive
CNc1ccc(O)cc1,Potency,[1],38.8 µM (active)
same,Potency,[11],43.6 µM (active)
same,Potency,[3],inactive
same,Potency,[4],38.8 µM (active)
same,Potency,[6],48.9 µM (active)
same,Potency,[7],7.68 µM (active)
Cc1cc(C2CCCCC2)n(O)c(=O)c1,Potency,[1],5.31 µM (active)
same,Potency,[11],9.44 µM (active)
same,Potency,[4],18.8 µM (active)
same,Potency,[6],5.35 µM (active)
same,Potency,[9],23.7 µM (active)
same,Potency,[10],inactive
CCOC(=O)c1nc(C(Cl)(Cl)Cl)n(-c2ccc(Cl)cc2Cl)n1,Potency,[1],54.9 µM (active)
same,Potency,[11],49 µM (active)
same,Potency,[8],inactive
same,Potency,[12],inactive
same,Potency,[5],49 µM (active)
same,Potency,[6],inactive
same,Potency,[9],21.7 µM (active)
same,Potency,[10],inactive
C/C(=C(/OCCOc1ccc(Cl)cc1)c1ccc(Cl)cc1Cl)n1ccnc1,Potency,[13],inactive
same,Potency,[11],inactive
same,Potency,[2],inactive
same,Potency,[3],inactive
same,Potency,[12],inactive
same,Potency,[14],inactive
same,Potency,[5],inactive
same,Potency,[6],inactive
same,Potency,[7],inactive
same,Potency,[15],inactive
C[C@H](CCC(=O)O)[C@H]1CC[C@H]2[C@@H]3CC[C@@H]4C[C@H](O)CC[C@]4(C)[C@H]3CC[C@]12C,Potency,[1],inactive and 54.9 µM (active)
same,Potency,[16],inactive
same,Potency,[17],inactive
same,Potency,[3],inactive and 43.6 µM (active)
same,Potency,[4],24.5 µM (active)
same,Potency,[5],inactive
same,Potency,[6],49 µM (active)
same,Potency,[7],60.9 µM (active) and inactive
same,Potency,[9],inactive
same,Potency,[10],48.8 µM (active)
CCCCCCCCCCCCCCCC(=O)OC[C@H](O)[C@H]1OC(=O)C(O)=C1O,Potency,[1],49 µM (active)
same,Potency,[13],49 µM (active)
same,Potency,[11],inactive
same,Potency,[16],inactive
same,Potency,[2],38.9 µM (active)
same,Potency,[3],inactive
same,Potency,[12],inactive
same,Potency,[14],inactive
same,Potency,[4],34.7 µM (active)
same,Potency,[5],inactive
same,Potency,[6],inactive
same,Potency,[7],inactive
S=c1[nH]c2ccccc2s1,Potency,[1],inactive
same,Potency,[13],inactive
same,Potency,[11],inactive
same,Potency,[3],inactive
same,Potency,[6],inactive
CCN(C(=O)N(CC)c1ccccc1)c1ccccc1,Potency,[1],inactive
same,Potency,[11],inactive
same,Potency,[2],inactive
same,Potency,[3],inactive
same,Potency,[5],inactive
same,outcome,[18],inactive
same,Potency,[19],inactive
same,Potency,[7],inactive
same,Potency,[10],inactive
same,Potency,[20],inactive
same,Potency,[15],inactive
NC(=O)CC[C@@H]1NC(=O)[C@H](Cc2ccccc2)NC(=O)[C@H](Cc2ccc(O)cc2)NC(=O)CCSSC[C@@H](C(=O)N2CCC[C@H]2C(=O)N[C@@H](CCCN=C(N)N)C(=O)NCC(N)=O)NC(=O)[C@H](CC(N)=O)NC1=O,Potency,[1],inactive
same,Potency,[11],inactive
same,Potency,[2],inactive
same,Potency,[12],inactive
same,Potency,[4],inactive
same,Potency,[5],inactive
same,outcome,[18],inactive
same,Potency,[19],inactive
same,Potency,[7],inactive
same,Potency,[9],inactive
same,Potency,[10],inactive
same,Potency,[20],inactive
same,Potency,[15],inactive
